# Reference: PubChem BioAssay AID1839 (Johns Hopkins Ion Channel Center, 2009)
# Hit rate of the full screen: of about 2,400 compounds, about 220 (9.2%) were called active. The entries come from a sample that favours actives as a whole. Values without a mark were called inactive.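 The calls were made as follows: active = signal change above the mean of dofetilide-free buffer controls plus 3 SD, so a positive margin; inactive = the rest.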
# Test: thallium signal changes without hERG – cell-based, CHO-K1 parental line, FluxOR thallium flux, counter-screen for hERG block protection project, confirmation (AID 1839);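 also: compounds applied alone with no dofetilide to cells lacking hERG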
# Conditions: CHO-K1 parental cells, FluxOR thallium flux fluorescence; at 10 µM
row,Compound,"signal change vs control minus 3*SD hit threshold (margin above threshold, higher = more increase)"
1,CCCCN1C(=O)/C(=C/c2ccc(N3CCCCCC3)cc2)C(=O)NC1=S,-36%
2,CN1C(=O)/C(=C/c2ccc(Cl)s2)C(=O)NC1=S,-29.5%
3,O=c1c2cc(Br)ccc2[nH]c(=S)n1-c1ccccc1,-20.2%
4,CC/C(=C\C=C\[C@@H]1C=C[C@@H]2CCC[C@H]2[C@@H]1C(=O)c1ccc[nH]1)[C@@H]1O[C@@H]([C@@H](C)C(=O)O)CC[C@@H]1C,83% (active)
5,Cc1ccc(/C=C2\C(=O)NC(=S)N(c3ccc(F)cc3)C2=O)s1,-30.1%
